Screening results from PubChem BioAssay.
SRC1 TRFRET art – flags TR-FRET format artefacts in PPARgamma SRC-1 recruitment agonist screen; TR-FRET detection artefact counter-screen, emission ratio; hits give high values; TR-FRET ratio at 8 µM; actives 0.34% (n = 99,000); in the data active = TR-FRET ratio above about 2300
PPARg SRC-2 ag – promotes SRC-2 coactivator recruitment by human PPARgamma. P37231. PPARgamma LBD-SRC-2 recruitment, biochemical. activation, % at 8 µM. actives 0.34% (n = 200,000). AID 1032; in the data active = activation above about 22%
Target sequence (P37231 whole entry, looked up, the tested form may be a part): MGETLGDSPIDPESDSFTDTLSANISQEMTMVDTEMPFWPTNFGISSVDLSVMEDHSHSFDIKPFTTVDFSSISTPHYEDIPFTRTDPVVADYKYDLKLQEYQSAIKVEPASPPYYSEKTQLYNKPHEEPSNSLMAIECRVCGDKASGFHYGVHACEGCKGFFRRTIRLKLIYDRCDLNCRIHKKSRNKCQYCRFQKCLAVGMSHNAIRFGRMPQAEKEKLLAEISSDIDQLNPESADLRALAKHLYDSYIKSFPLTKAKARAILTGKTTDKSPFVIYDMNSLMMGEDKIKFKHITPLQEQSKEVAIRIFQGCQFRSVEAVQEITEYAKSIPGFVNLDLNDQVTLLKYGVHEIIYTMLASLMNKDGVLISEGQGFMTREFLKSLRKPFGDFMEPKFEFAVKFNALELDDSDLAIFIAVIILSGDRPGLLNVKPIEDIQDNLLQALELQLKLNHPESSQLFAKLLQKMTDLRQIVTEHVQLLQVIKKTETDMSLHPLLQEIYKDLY
PPARg SRC1 recr – promotes SRC-1 coactivator recruitment by human PPARgamma; P37231; PPARgamma-SRC-1 coactivator recruitment biochemical assay; activation, % at 8 µM; actives 0.41% (n = 200,000); AID 631; in the data active = activation above about 19%
PPARg SRC-3 ag – PPARgamma-driven SRC-3 recruitment agonism | actives 0.26% (n = 200,000) | activation, % at 8 µM | P37231 | biochemical PPARgamma/SRC-3 coactivator recruitment assay; in the data active = activation above about 23%
SRC3 TRFRET art – TR-FRET artefact, counter-screen to PPARgamma/SRC-3 agonist assay. PPARgamma/SRC-3 format; hits give high values. TR-FRET ratio at 8 µM. actives 0.39% (n = 99,000). AID 1048
TR-FRET SRC-2 ct – counter-screen for PPARgamma SRC-2 recruitment agonists: TR-FRET artefact | hits give high values | TR-FRET ratio at 8 µM | actives 0.4% (n = 200,000) | AID 1049
PPARg SRC2 conf – human PPARgamma SRC-2 recruitment agonism, confirmation. actives 52% (n = 790). biochemical SRC-2 recruitment by PPARgamma. activation, % at 8 µM. AID 1297. shares compounds with PPARg SRC-3 ag; in the data active = activation above about 22%
PPARg SRC1 conf – confirmation of agonists of SRC-1 recruitment by human PPARgamma; PPARgamma–SRC-1 coactivator recruitment biochemical assay; AID 1300; shares compounds with PPARg SRC-3 ag; activation, % at 8 µM; actives 43% (n = 790); in the data active = activation above about 20%
PPARg SRC3 conf – confirmation of agonists of SRC-3 recruitment by human PPARgamma; shares compounds with PPARg SRC-3 ag; biochemical PPARgamma-SRC-3 coactivator recruitment, agonist mode; activation, % at 8 µM; actives 29% (n = 790); in the data active = activation above about 24%
Each line names hits and unclear results; the compound was inactive in the other large screens (follow-up assays come after a bar, where shown). Compounds with a hit are over-represented: about 0.9% of the library has one in this group of screens. Rule as the data show it, unless noted: active = TR-FRET ratio above about 2000; inactive = the rest.

O=[N+]([O-])c1ccccc1S(=O)(=O)N1CCN(Cc2ccsc2)CC1	none
O=C(CSc1ncnc2c1oc1ccccc12)Nc1cccc(Cl)c1	PPARg SRC-2 ag 25, PPARg SRC-3 ag 33 (no result: SRC1 TRFRET art, SRC3 TRFRET art) | PPARg SRC2 conf 27 | PPARg SRC1 conf 22 | PPARg SRC3 conf inactive
CC(=O)c1sc(NC(=O)c2ccc(C)c(C)c2)nc1C	none
O=c1c2oc3ccccc3c2ncn1Cc1cccc(Cl)c1	none
Cn1c(O)c(C(C#N)=C2N=c3ccccc3=N2)c2ccccc21	PPARg SRC1 recr 22 (no result: SRC1 TRFRET art, SRC3 TRFRET art) | PPARg SRC2 conf inactive | PPARg SRC1 conf inactive | PPARg SRC3 conf inactive
CNC(=O)NC(=O)CSc1nc(-c2cccs2)c(C#N)c(=O)[nH]1	SRC1 TRFRET art 3256, PPARg SRC-2 ag 55.7, PPARg SRC1 recr 41.0, PPARg SRC-3 ag 30.8, SRC3 TRFRET art 2978, TR-FRET SRC-2 ct 3062 | PPARg SRC2 conf 43.1 | PPARg SRC1 conf 29.4 | PPARg SRC3 conf 29.9
Clc1ccc(Cl)c(-c2ccc(/C=N/c3ncn[nH]3)o2)c1	PPARg SRC-2 ag 54, PPARg SRC1 recr 49, PPARg SRC-3 ag 58, TR-FRET SRC-2 ct 2699 (no result: SRC1 TRFRET art, SRC3 TRFRET art) | PPARg SRC2 conf 53 | PPARg SRC1 conf 38 | PPARg SRC3 conf 30
Brc1cc(Br)c2nc(-c3cccs3)ccc2c1	PPARg SRC-2 ag 45, PPARg SRC1 recr 23, PPARg SRC-3 ag 52, TR-FRET SRC-2 ct 2365 (no result: SRC1 TRFRET art, SRC3 TRFRET art) | PPARg SRC2 conf 36 | PPARg SRC1 conf 24 | PPARg SRC3 conf inactive
CC(=O)N1N=C(c2ccc(Br)cc2)CC1c1cn(C)c2ccccc12 (configuration not stated)	SRC1 TRFRET art 2488, PPARg SRC-2 ag 28, PPARg SRC1 recr 24, SRC3 TRFRET art 2275, TR-FRET SRC-2 ct 2079 | PPARg SRC2 conf 36 | PPARg SRC1 conf 34 | PPARg SRC3 conf inactive
Cc1ccc(-c2nnc(NC3CCCCC3)c3ccccc23)cc1S(=O)(=O)N1CCN(C)CC1	none (no result: SRC1 TRFRET art, SRC3 TRFRET art)
C(=N\Nc1nc2ccccc2[nH]1)/c1ccncc1	none
CCOc1ccc(S(=O)(=O)N(C)c2ccc(OCC(=O)Nc3nc(-c4cc(OC)ccc4OC)cs3)cc2)cc1	SRC1 TRFRET art 2860, PPARg SRC-2 ag 26, PPARg SRC1 recr 25, SRC3 TRFRET art 2621, TR-FRET SRC-2 ct 2453 | PPARg SRC2 conf 32 | PPARg SRC1 conf 26 | PPARg SRC3 conf inactive
CCCCC(=O)NC(=S)Nc1cccc(NC(=O)c2ccco2)c1	none
COc1ccc(CN2CCN(Cc3cccn3-c3ncccn3)CC2CCO)c(C)c1C (configuration not stated)	none
CCN(CC)S(=O)(=O)c1ccc2oc(C(=O)Nc3ccc(OC)cc3OC)c(C)c2c1	PPARg SRC1 recr 19 (no result: SRC1 TRFRET art, SRC3 TRFRET art) | PPARg SRC2 conf inactive | PPARg SRC1 conf inactive | PPARg SRC3 conf inactive
COc1ccc(S(N)(=O)=O)cc1C(=O)N1CCCC1	none
O=C(COC(=O)C(c1ccccc1)c1ccccc1)NCc1ccco1	none
O=c1[nH]c(SCc2ccc(Cl)cc2)nc2ccsc12	none
O=C(CSc1ncnc2c1oc1ccccc12)Nc1ccccc1F	PPARg SRC1 recr 33, PPARg SRC-3 ag 27 (no result: SRC1 TRFRET art, SRC3 TRFRET art) | PPARg SRC2 conf 37 | PPARg SRC1 conf 29 | PPARg SRC3 conf inactive
Cc1cc(NS(=O)(=O)c2ccc(NC(=O)c3ccco3)cc2)no1	PPARg SRC1 recr 21 (no result: SRC1 TRFRET art, SRC3 TRFRET art) | PPARg SRC2 conf inactive | PPARg SRC1 conf inactive | PPARg SRC3 conf inactive
COc1ccc(CCNC(=O)c2ccc(-c3ccc([N+](=O)[O-])cc3Cl)o2)cc1	none
O=C(O)c1cn(C2CC2)c2cc(N3CCN(S(=O)(=O)c4ccc5c(c4)OCCO5)CC3)c(F)cc2c1=O	none
Cn1c(=O)cc(SCC(=O)NCc2ccc(F)cc2)c2ccccc21	PPARg SRC1 recr 25, SRC3 TRFRET art 2264, TR-FRET SRC-2 ct 2135 | PPARg SRC2 conf 22 | PPARg SRC1 conf inactive | PPARg SRC3 conf inactive
[2H]c1c([2H])c([2H])c(C(=O)c2sc(N3CCCCCC3)nc2-c2ccccc2)c([2H])c1[2H]	PPARg SRC-3 ag 28.2 (no result: SRC1 TRFRET art, SRC3 TRFRET art) | PPARg SRC2 conf inactive | PPARg SRC1 conf inactive | PPARg SRC3 conf inactive
Cc1cc(NS(=O)(=O)c2ccc(NC(=O)c3cc4cc(Br)ccc4oc3=O)cc2)no1	none
O=C(O)[C@H]1CCCC[C@H]1C(=O)Nc1ccc(Nc2ccccc2)cc1	PPARg SRC-2 ag 27.4 (no result: SRC1 TRFRET art, SRC3 TRFRET art) | PPARg SRC2 conf inactive | PPARg SRC1 conf inactive | PPARg SRC3 conf inactive
COCCNCC(=O)N1CCCCCC1	none
Oc1ccc(NCc2cccc(OCc3ccccc3)c2)cc1	PPARg SRC1 recr 23.9 | PPARg SRC2 conf inactive | PPARg SRC1 conf inactive | PPARg SRC3 conf inactive
COc1cccc(NC(=O)COC(=O)c2ccc(F)cc2F)c1	none
N#Cc1c(-c2ccccc2)cc(C2CC2)nc1SCC(=O)c1cccs1	PPARg SRC1 recr 24, TR-FRET SRC-2 ct 2112 (no result: SRC1 TRFRET art, SRC3 TRFRET art) | PPARg SRC2 conf 53 | PPARg SRC1 conf 43 | PPARg SRC3 conf 26
COc1ccccc1-c1n[nH]c(=S)o1	PPARg SRC-2 ag 48, PPARg SRC1 recr 36, PPARg SRC-3 ag 59, TR-FRET SRC-2 ct 2562 (no result: SRC1 TRFRET art, SRC3 TRFRET art) | PPARg SRC2 conf 46 | PPARg SRC1 conf 35 | PPARg SRC3 conf 30
COc1ccc(S(=O)(=O)Nc2ccc3c(c2)OCO3)cc1C	PPARg SRC-2 ag 24 (no result: SRC1 TRFRET art, SRC3 TRFRET art) | PPARg SRC2 conf inactive | PPARg SRC1 conf inactive | PPARg SRC3 conf inactive
C/C(=N/NS(=O)(=O)c1ccc(Cl)cc1)c1cccc(NC(=O)c2ccc(Cl)cc2Cl)c1	PPARg SRC-2 ag 24 (no result: SRC1 TRFRET art, SRC3 TRFRET art) | PPARg SRC2 conf inactive | PPARg SRC1 conf inactive | PPARg SRC3 conf inactive
COc1cc(-c2nc3ccccn3c2/N=C/c2ccc(F)cc2)ccc1O	none
Cc1cc(C)c(CSc2ncnc3nc[nH]c23)c(C)c1	none
C=CCc1cc2c(oc(=O)c3ccccc32)c(C)c1O	SRC1 TRFRET art 2491, PPARg SRC-2 ag 26, PPARg SRC1 recr 28, SRC3 TRFRET art 2419, TR-FRET SRC-2 ct 2206 | PPARg SRC2 conf inactive | PPARg SRC1 conf inactive | PPARg SRC3 conf inactive
N#Cc1c(-c2cccs2)nc(SCc2ccc(Cl)cc2)[nH]c1=O	SRC1 TRFRET art 3031, PPARg SRC-2 ag 42.7, PPARg SRC1 recr 32.2, PPARg SRC-3 ag 24.2, SRC3 TRFRET art 2717, TR-FRET SRC-2 ct 2686 | PPARg SRC2 conf 36.4 | PPARg SRC1 conf 25.1 | PPARg SRC3 conf 24.2
COc1ccc(O)c(/C=N/Nc2nc3ccccc3[nH]2)c1	PPARg SRC-2 ag 26 | PPARg SRC2 conf inactive | PPARg SRC1 conf inactive | PPARg SRC3 conf inactive
